Experimental data: PubChem BioAssay (NCI)
The panel holds about 83,000 compounds, 20% with a hit somewhere; the sample as a whole holds those more often.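 48-hour exposure, single concentration, 96-well plates; percent growth endpoint where 0 means no net growth. Active: below 10.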 Values without a mark were called inactive. Calls of active or inactive are those of the source.

Experiments:
Experiment in all cases: NCI-60 one-dose screen, 48 h (100 = growth as untreated, 0 = no growth, -100 = all killed)
Details in all cases: 10 µM unless noted
[1] = tested on: DU-145 prostate
[2] = tested on: K-562 leukemia
[3] = tested on: MALME-3M melanoma
[4] = tested on: MDA-MB-231 breast
[5] = tested on: RXF 393 renal
[6] = tested on: SF-268 CNS
[7] = tested on: SF-295 CNS
[8] = tested on: SF-539 CNS
[9] = tested on: UACC-257 melanoma
[10] = tested on: M14 melanoma
[11] = tested on: HCT-15 colon
[12] = tested on: HT29 colon
[13] = tested on: SNB-75 CNS
[14] = tested on: U251 CNS
[15] = tested on: PC-3 prostate
[16] = tested on: SK-MEL-5 melanoma
[17] = tested on: UACC-62 melanoma
[18] = tested on: SK-MEL-28 melanoma
[19] = tested on: LOX IMVI melanoma

| SMILES | growth [1] | growth [2] | growth [3] | growth [4] | growth [5] | growth [6] | growth [7] | growth [8] | growth [9] | growth [10] | growth [11] | growth [12] | growth [13] | growth [14] | growth [15] | growth [16] | growth [17] | growth [18] | growth [19] |
| --- | --- | --- | --- | --- | --- | --- | --- | --- | --- | --- | --- | --- | --- | --- | --- | --- | --- | --- | --- |
| C[C@H]1[C@H](C)CC[C@]2(C(=O)OCCCC[P+](c3ccccc3)(c3ccccc3)c3ccccc3)CC[C@]3(C)C(=CC[C@@H]4[C@@]5(C)CC[C@H](OC(=O)C(Cl)Cl)C(C)(C)[C@@H]5CC[C@]43C)[C@H]12 | -35.2% (active) | -57.4% (active) | -85.2% (active) | -68.8% (active) | -91.4% (active) | -31.8% (active) | -77.9% (active) | -78.8% (active) | -78.9% (active) | -82.7% (active) | -68.8% (active) | -55.5% (active) | -24.5% (active) | -88.6% (active) | -60.8% (active) | -100% (active) | -67.8% (active) | -77.4% (active) |  |
| COCCc1n(Cc2ccc3ccccc3c2)c2ccccc2[n+]1Cc1ccc2ccccc2c1 | 2.65% (active) | -67.8% (active) | -69.5% (active) | -74.7% (active) | -44.3% (active) | -58.4% (active) | -32.7% (active) | -8.99% (active) | -29.3% (active) | -72.2% (active) | 7.25% (active) | -61.3% (active) | -39.7% (active) | -89.8% (active) | -14.5% (active) | -97.5% (active) | -89.3% (active) | -46.4% (active) | -92.5% (active) |
| Nc1ccc(C2=NN(C(=O)c3cc(-c4ccc(Cl)cc4)nc4ccccc34)C(c3ccc(Cl)cc3)C2)cc1 (stereo unspecified) | 27.2% | 13.2% | 63% | 63.2% | -4.45% (active) | 55% | 18.2% | 8.98% (active) | 57.5% | 6.28% (active) | 26.3% | 11.5% | 67.5% | 31.5% | 23.3% | 28.3% | 38% | 65% | 48.3% |
| C#C[C@@]1(O)[C@@H](CO)O[C@@H](n2cc(Br)c3c(N)ncnc32)[C@@H]1O | 5% (active) | 5.03% (active) | 5.66% (active) | 2.76% (active) | -30.9% (active) | 13.9% | 2.42% (active) | -60.8% (active) | 57.5% | 0.212% (active) | 2.93% (active) | 3.26% (active) | -36.2% (active) | -12.4% (active) | -2.77% (active) | 4.89% (active) | 15.1% | 58.2% | -56.8% (active) |
| COc1cc(F)c(-c2nc3c(C)cccc3n2Cc2c(F)cccc2F)c(F)c1 | 108% | 76.2% | 79.5% | 89.2% | 97.8% | 84.3% | 79.9% | 101% | 76.2% | 86.3% | 81.9% | 70.1% | 71.5% | 83.6% | 64.2% | 85.6% | 64.5% | 98.7% | 87.8% |
| COc1cc(/C=C/C(=O)c2ccc(NC(=O)CSc3nnc(-c4cc(OC)c(OC)c(OC)c4)n3-c3ccccc3)cc2)cc(OC)c1OC | 26.5% | 6.66% (active) | 67.7% | 42.7% | -55.4% (active) | 34.3% | 17.7% | 18.6% | 45.8% | -9.25% (active) | -37.6% (active) | 1.25% (active) | 45.4% | -8.68% (active) | 28% | 17.6% | 20.8% | 33.3% | -52.3% (active) |
| COc1ccc(C(=O)c2cc(OC)c(C)c(OC)c2)cc1OC(=O)CCl | 12.7% | 9.2% (active) | 69.2% | 30.3% | 18.4% | 44.9% | 17.6% | -7.95% (active) | 60.3% | 6% (active) | 12.4% | 55.6% | 38.1% | 17.1% | 13.4% | 9.8% (active) | 38% | 49.5% | 21.8% |
| COc1ccc2oc(=O)cc(-c3nc4ccc(N)cc4[nH]3)c2c1 | 97.5% | 119% | 121% | 74.2% | 95.1% | 87.5% | 90.2% | 82.3% | 132% | 114% | 97.7% | 97.3% | 53.6% | 86.2% | 81.1% | 81.5% | 91.5% | 111% | 78.6% |
